Screening results (PubChem)
CSC inhib = cancer stem cell inhibition | inhibition, % at 7.5 µM | cancer stem cell-like cells viability, luminescence | AID 2717 | 1.1% of 300,000 active; in the data active means inhibition above about 75%; inconclusive means no clear call, values can overlap the other calls; tested in HMLE shEcad cells
Calb FLC = C. albicans growth modulation with fluconazole. growth inhibition, % (concentration not given with the values). C. albicans CaCi-2 (fluconazole-resistant clinical isolate) + fluconazole, Alamar Blue growth, 48 h. AID 1979. 0.57% of 300,000 active;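 active means growth inhibition above about 58% in most replicates, limit read from the data, passing the limit was not always enough; inconclusive means exactly half the replicates above a set limit; inactive means most replicates below a set limit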;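 further: all wells also contain fluconazole at 8 µg/ml as a sub-toxic cotreatment; 0% = median of DMSO wells and 100% = median of geldanamycin control wells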
PP1 inh = counter-screen for PP5 inhibitors: inhibitors of human PP1-alpha; purified PP1alpha, OMFP fluorescence; 0.9% of 320,000 active; inhibition, % at 6.7 µM; AID 2235; P62136;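 active means inhibition above the mean inhibition of all tested compounds plus 3 SD, computed separately for each screening campaign, cut at about 15% in these data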
PP5 primary = blocks human protein phosphatase 5 activity | purified PP5c, OMFP substrate fluorescence | AID 1987 | inhibition, % at 6.7 µM | P53041 | 0.18% of 320,000 active;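 active means inhibition above the campaign's mean inhibition across all tested compounds plus 3 SD, cut at about 9.5% in these data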;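 further: 0% = DMSO only and 100% = 100 µM cantharidin control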
Target sequence (P53041 whole entry, looked up): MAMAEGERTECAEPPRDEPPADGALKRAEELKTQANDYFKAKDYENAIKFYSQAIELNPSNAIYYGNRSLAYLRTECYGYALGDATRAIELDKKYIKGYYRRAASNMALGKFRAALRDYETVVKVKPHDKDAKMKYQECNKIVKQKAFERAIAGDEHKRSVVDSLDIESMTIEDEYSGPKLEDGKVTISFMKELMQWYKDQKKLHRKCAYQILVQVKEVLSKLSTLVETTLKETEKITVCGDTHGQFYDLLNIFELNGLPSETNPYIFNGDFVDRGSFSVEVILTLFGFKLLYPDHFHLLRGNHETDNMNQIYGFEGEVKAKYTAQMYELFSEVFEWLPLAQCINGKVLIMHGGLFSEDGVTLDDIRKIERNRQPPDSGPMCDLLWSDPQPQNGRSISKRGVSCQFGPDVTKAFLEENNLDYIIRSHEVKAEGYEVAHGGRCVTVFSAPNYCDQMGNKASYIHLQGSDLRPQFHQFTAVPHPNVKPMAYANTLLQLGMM
ALR inh = blocks human ALR sulfhydryl oxidase activity; inhibition, % (no concentration beside the values); purified ALR, DTT oxidation, H2O2 HRP-luminol luminescence; 3.8% of 290,000 active; AID 485317; P55789;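 active means mean replicate inhibition above about 79%, with every replicate also reaching it, limit read from the data; inconclusive means only one of the two criteria met; inactive means mean below limit and not every replicate reaching it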
Numbers without * were called inactive. Shown are actives, neighbours in structure and some others; about 5.4% of the full set was active somewhere.

Screening CC1(C(=O)N2CCN(c3ccccc3)CC2)CC1(Cl)Cl (centres undefined) returned Calb FLC -1, PP1 inh -1, PP5 primary 0 and ALR inh 96*.
For Cc1cccc(NS(=O)(=O)c2c(C(=O)N3CCCC3)c(C)n(C)c2C)c1 the results were CSC inhib 4, Calb FLC 2, PP1 inh -2, PP5 primary 1 and ALR inh -4.
`COc1cc(/C=N/N2CCCCC2)cc([N+](=O)[O-])c1O` gave CSC inhib -14, Calb FLC -16, PP1 inh -3, PP5 primary 1 and ALR inh 98*.
Screening COc1ccc(SCC(=O)c2cc(C)c(OC(=S)N(C)C)c(C)c2)cc1 returned CSC inhib -14, Calb FLC 3, PP1 inh 1, PP5 primary 2 and ALR inh 92*.
For O/N=C\c1ccc(-c2ccccc2)o1 the results were CSC inhib -10, Calb FLC 1, PP1 inh 0, PP5 primary 1 and ALR inh 78*.
Cc1cc(C(=O)N/N=C/c2ccco2)c2ccccc2n1 was read as CSC inhib 11, Calb FLC -2, PP1 inh -2, PP5 primary -5 and ALR inh -5.
Screening COc1cccc([C@@H]2Oc3ccc(OC)cc3C(=O)[C@H]2OC(=O)N[C@H](C)C2CCCCC2)c1 returned CSC inhib -4, Calb FLC -2, PP1 inh -2 and PP5 primary 2.
`COc1c(O)ccc(/C=C(\C#N)c2nc3ccccc3[nH]2)c1[N+](=O)[O-]` gave CSC inhib 5, Calb FLC 0, PP1 inh 5, PP5 primary 5 and ALR inh 87*.
COc1ccc(OCC(=O)NNC(=O)c2ccccc2OCc2c(C)noc2C)cc1 was read as CSC inhib -18, Calb FLC 0, PP1 inh -5, PP5 primary -2 and ALR inh 1.
For O=C(OCn1ncc(Cl)c(Cl)c1=O)c1ccccc1Cl the results were CSC inhib -50, Calb FLC 108*, PP1 inh 3, PP5 primary 2 and ALR inh 67.
Screening CC1(C)N=C(N)N=C(N)N1c1ccc(Oc2ccc(Cl)cc2)c(Cl)c1 returned CSC inhib 89*, Calb FLC 26, PP1 inh 0, PP5 primary -1 and ALR inh -4.
O=C(CSCC(=O)N1CCCc2ccccc21)Nc1nc(-c2ccccc2)cs1 was read as CSC inhib 10, Calb FLC -5, PP1 inh 6, PP5 primary 1 and ALR inh 100*.
`O=C1C(=O)N(c2ccc(O)cc2)C(c2ccccc2[N+](=O)[O-])/C1=C(\O)c1ccccc1` (centres undefined) gave CSC inhib -12, Calb FLC -4, PP1 inh -1, PP5 primary -1 and ALR inh 85*.
Screening Cc1csc(SCC(=O)Nc2c(C)n(C)n(-c3ccccc3)c2=O)n1 returned CSC inhib -1, Calb FLC -17, PP1 inh 4, PP5 primary 3 and ALR inh 0.
CCc1nccn1C(=O)c1cnn2c(C(F)F)cc(-c3ccc(C)cc3)nc12 was read as CSC inhib 38, Calb FLC 16, PP1 inh 2 and PP5 primary 0.
O=C(NCc1cccnc1)/C(=C\c1ccc(-c2cccc(Cl)c2)o1)S(=O)(=O)c1ccccc1 was read as CSC inhib 101*, Calb FLC 0, PP1 inh 3, PP5 primary 1 and ALR inh -3.
Screening CC(C(=O)NCc1ccco1)n1ccc2cc(S(=O)(=O)N3CCCC3)ccc21 (centres undefined) returned CSC inhib 3, Calb FLC -4, PP1 inh -2, PP5 primary -2 and ALR inh -7.
CCc1ccc(NC(=O)C(C)Sc2nc(-c3ccco3)c(C#N)c(=O)[nH]2)cc1 (centres undefined) was read as CSC inhib 50, Calb FLC 2, PP1 inh 12, PP5 primary 1 and ALR inh 98*.
Screening CC(C)NC(=O)c1cc2c(=O)n3ccccc3nc2s1 returned CSC inhib -4, Calb FLC -5, PP1 inh 0, PP5 primary 0 and ALR inh 53.
For NC(=O)CC(NC(=O)c1ccc(Br)cc1)c1ccc(N2CCN(c3ccccc3)CC2)c([N+](=O)[O-])c1 (centres undefined) the results were CSC inhib -19, Calb FLC -21, PP1 inh 15*, PP5 primary 2 and ALR inh 3.
Screening Cc1ccc(C)c(NS(=O)(=O)c2ccc(-c3cnc(C4CC4)o3)cc2)c1 returned CSC inhib 75*, Calb FLC -33, PP1 inh 6, PP5 primary 5 and ALR inh -9.
For CC(C)c1csc(CN2CCC(CCC(=O)NCC3CCCO3)CC2)n1 (centres undefined) the results were CSC inhib -12, Calb FLC -3, PP1 inh 3, PP5 primary 2 and ALR inh -15.
Screening Cc1cccc2c1NC(=O)/C2=C\C(=O)c1cccs1 returned CSC inhib 83*, Calb FLC 22, PP1 inh 4, PP5 primary 0 and ALR inh 0.
O=C(O)CC/C(=C\c1cccc(NC(=O)c2ccccc2Cl)c1)c1nc2ccccc2s1 was read as CSC inhib 39, Calb FLC 2, PP1 inh 4, PP5 primary 3 and ALR inh 5.
For O=C(C[C@H]1C/C=C\C[C@@H](Cc2ccc(F)cc2)C(=O)OC[C@@H](Cc2c[nH]c3ccccc23)NC1=O)NCCO the results were ALR inh -1.
Screening COc1ccccc1N1CCN(CCCn2c(=S)[nH]c3ccccc3c2=O)CC1 returned CSC inhib -2, Calb FLC -5, PP1 inh -2, PP5 primary -1 and ALR inh 97*.
For COc1cccc(/C=N/NC(=O)C(=O)NCc2cccnc2)c1O the results were CSC inhib -8, Calb FLC -3, PP1 inh -2, PP5 primary 3 and ALR inh 32.
CCOc1ccccc1N1CCN(C(=O)[C@@H]2CCCN2C2=NS(=O)(=O)c3ccccc32)CC1 was read as CSC inhib -5, PP1 inh 1, PP5 primary 4 and ALR inh 97*.
Screening COc1cc(/C=N/NC(=O)CSCc2ccc([N+](=O)[O-])cc2)cc(OC)c1OC returned CSC inhib 1, Calb FLC 6, PP1 inh -1, PP5 primary 0 and ALR inh 98*.
COc1cccc(-c2n[nH]c3c2CCC3)c1 was read as CSC inhib -17, Calb FLC 9, PP1 inh -4, PP5 primary 5 and ALR inh -2.
For CC(C)[C@H](NC(=O)NC1CCN(Cc2ccccc2)CC1)C(=O)O the results were CSC inhib 4, Calb FLC -10, PP1 inh -3, PP5 primary -3 and ALR inh 0.
`O=C(CS(=O)CC(=O)Nc1cnc2ccccc2c1)Nc1ccc(Cl)cc1` (centres undefined) gave CSC inhib -6, Calb FLC 1, PP1 inh 0, PP5 primary 1 and ALR inh -3.
O=C(OC1CCOC1=O)c1ccccc1C(=O)c1ccc(Cl)c([N+](=O)[O-])c1 (centres undefined) was read as CSC inhib 13, PP1 inh 1 and PP5 primary 4.
For Nc1c(N2CCN(c3ccccc3)CC2)c2ccccc2oc1=O the results were CSC inhib -5, Calb FLC -2, PP1 inh 2, PP5 primary 1 and ALR inh 98*.
For O=C(CSc1ccccc1)Nc1cccc(NC(=O)c2ccco2)c1 the results were CSC inhib -22, Calb FLC -8, PP1 inh 1, PP5 primary 2 and ALR inh -8.
